In all, about 310,000 compounds went through this assay and about 14,000 (4.5%) showed an effect of 50% or more. Effects have a minus sign here. The sample holds strong results, similar compounds and a random draw of the others, so the mix is not that of the screen.
target: human ether-à-go-go-related gene (hERG) potassium channel (human, UniProt Q12809); test: primary screen, population patch clamp on CHO cells stably expressing hERG; higher = less effect of the substance
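Also: peak tail current of the secondary pulse compared with the same well before compound.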

Chain of human ether-à-go-go-related gene (hERG) potassium channel (Q12809 whole entry, looked up): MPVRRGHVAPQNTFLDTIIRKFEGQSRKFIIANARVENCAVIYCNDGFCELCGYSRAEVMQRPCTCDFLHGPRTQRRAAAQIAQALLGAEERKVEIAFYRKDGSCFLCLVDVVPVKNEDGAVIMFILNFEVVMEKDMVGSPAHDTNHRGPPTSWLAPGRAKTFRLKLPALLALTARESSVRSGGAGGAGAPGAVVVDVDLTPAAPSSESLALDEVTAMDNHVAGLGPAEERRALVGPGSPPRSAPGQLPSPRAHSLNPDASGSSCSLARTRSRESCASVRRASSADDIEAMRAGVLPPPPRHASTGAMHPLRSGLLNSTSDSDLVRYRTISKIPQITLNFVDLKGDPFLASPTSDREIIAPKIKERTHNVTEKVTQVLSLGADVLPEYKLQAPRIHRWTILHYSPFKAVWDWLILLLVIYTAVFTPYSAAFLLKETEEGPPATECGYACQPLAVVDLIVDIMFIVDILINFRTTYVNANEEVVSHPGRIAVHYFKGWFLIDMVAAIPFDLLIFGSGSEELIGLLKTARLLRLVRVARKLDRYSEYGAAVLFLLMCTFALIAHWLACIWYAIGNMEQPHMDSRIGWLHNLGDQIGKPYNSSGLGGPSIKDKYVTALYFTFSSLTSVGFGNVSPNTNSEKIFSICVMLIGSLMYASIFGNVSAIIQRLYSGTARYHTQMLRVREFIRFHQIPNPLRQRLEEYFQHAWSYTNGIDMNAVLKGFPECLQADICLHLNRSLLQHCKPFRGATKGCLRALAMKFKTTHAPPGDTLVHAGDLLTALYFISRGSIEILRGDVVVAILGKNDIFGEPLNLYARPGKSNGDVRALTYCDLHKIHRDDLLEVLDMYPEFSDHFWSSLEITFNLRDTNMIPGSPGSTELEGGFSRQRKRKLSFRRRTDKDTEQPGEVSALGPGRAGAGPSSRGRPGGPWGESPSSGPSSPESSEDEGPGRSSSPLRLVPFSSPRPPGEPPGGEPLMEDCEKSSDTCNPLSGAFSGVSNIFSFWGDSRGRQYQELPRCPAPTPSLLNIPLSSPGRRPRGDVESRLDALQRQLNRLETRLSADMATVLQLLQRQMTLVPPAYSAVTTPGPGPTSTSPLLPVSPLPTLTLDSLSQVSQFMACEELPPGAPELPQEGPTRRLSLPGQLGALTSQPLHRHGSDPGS

Question: With c1ccc(CCCCNCC2COc3ccccc3O2)cc1 (stereo not shown) as the compound, how does the “hERG current change (%, negative = inhibition) at 10uM” value read?
Answer: -28.5%

Question: For O=C(NCCCN1CCC(Cc2ccccc2)CC1)C1CCC(=O)N1C1CCCC1 (stereo not shown), which “hERG current change (%, negative = inhibition) at 10uM” value is on record?
Answer: 6.52%

Question: With COc1ccc(/C=C(\C#N)C(=O)OCC(=O)Nc2ccc(C(C)(C)C)cc2)cc1 as the compound, how does the “hERG current change (%, negative = inhibition) at 10uM” value read?
Answer: 0.425%

Question: Which “hERG current change (%, negative = inhibition) at 10uM” value does the source give for CC(C)CCN1CCN(CCCn2cccn2)CC1CCO (stereo not shown) here?
Answer: -6.72%

Question: How did the “hERG current change (%, negative = inhibition) at 10uM” value turn out when COc1ccc(S(=O)(=O)N2CCN(C3Cc4ccccc4C3)CC2)cc1 was run?
Answer: 11.8%

Question: Which “hERG current change (%, negative = inhibition) at 10uM” value does the source give for CC1CCCCN1C(=O)CCc1nnc(Cc2c[nH]c3ccccc23)o1 (stereo not shown) here?
Answer: 4.94%

Question: With CC(C)COP(=O)(OCC(C)C)C(O)c1ccccc1F (stereo not shown) as the compound, how does the “hERG current change (%, negative = inhibition) at 10uM” value read?
Answer: -1.27%

Question: With COc1ccc2c(c1OC)C(=O)N(c1ccc(O)cc1)C2 as the compound, how does the “hERG current change (%, negative = inhibition) at 10uM” value read?
Answer: 13.5%

Question: Which “hERG current change (%, negative = inhibition) at 10uM” value does the source give for Cn1c(SCc2cnc(-c3ccccc3)s2)nnc1C1COc2ccccc2O1 (stereo not shown) here?
Answer: -1.06%

Question: For CCOC(=O)C1(Cc2cccc(F)c2)CCN(C(=O)C2CCOCC2)CC1, which “hERG current change (%, negative = inhibition) at 10uM” value is on record?
Answer: -15%

Question: Which “hERG current change (%, negative = inhibition) at 10uM” value does the source give for CCCCN(C)C(=O)CCC(=O)Nc1ccc2nc(N3CCN(C)CC3)cc(C)c2c1 here?
Answer: 11%

Question: With CCOC(=O)CC(NS(=O)(=O)Cc1ccccc1)c1ccc(C)cc1 (stereo not shown) as the compound, how does the “hERG current change (%, negative = inhibition) at 10uM” value read?
Answer: -5.46%

Question: For OCC1(Cc2ccc(Cl)cc2)CCN(Cc2ccccc2F)CC1, which “hERG current change (%, negative = inhibition) at 10uM” value is on record?
Answer: -69.2%

Question: For CN(Cc1nccs1)C(=O)C1CCC(=O)N(Cc2ccccc2F)C1 (stereo not shown), which “hERG current change (%, negative = inhibition) at 10uM” value is on record?
Answer: -16.1%

Question: For CCCCn1c(O)c(C=NC2CCCCC2N)c(=O)[nH]c1=O (stereo not shown), which “hERG current change (%, negative = inhibition) at 10uM” value is on record?
Answer: 5.96%

Question: For Cn1c(SCC(=O)N2CCCCC2)nc2cccnc21, which “hERG current change (%, negative = inhibition) at 10uM” value is on record?
Answer: 22.2%

Question: How did the “hERG current change (%, negative = inhibition) at 10uM” value turn out when O=C(c1cccc(S(=O)(=O)Nc2ccccc2Cl)c1)N1CCC1 was run?
Answer: -0.443%

Question: How did the “hERG current change (%, negative = inhibition) at 10uM” value turn out when Cc1cccc(NC(=S)Nc2c(C)n(C)n(-c3ccccc3)c2=O)c1C was run?
Answer: -2.23%

Question: For CCCCCCn1c(CN2CCN(CCO)CC2)nc2c1c(=O)n(C)c(=O)n2C, which “hERG current change (%, negative = inhibition) at 10uM” value is on record?
Answer: -38.3%

Question: CCOc1ccc(C(=O)C2CCN(CC(=O)Nc3ccccc3N3CCOCC3)CC2)cc1 was tested. Which “hERG current change (%, negative = inhibition) at 10uM” value did it give?
Answer: -53.6%

Question: For COc1cc(OC)c(OC)cc1CN1CCN(c2ccc(F)cc2)CC1, which “hERG current change (%, negative = inhibition) at 10uM” value is on record?
Answer: -68.5%

Question: Which “hERG current change (%, negative = inhibition) at 10uM” value does the source give for COc1ccc(CC(=O)NNC(=O)CN(C)S(=O)(=O)c2ccc(Cl)cc2)cc1OC here?
Answer: 0.252%

Question: CCOC(=O)c1c(NC(C)=O)sc2c(OCC(O)CN(CC)CC)c(Br)ccc12 (stereo not shown) was tested. Which “hERG current change (%, negative = inhibition) at 10uM” value did it give?
Answer: -51.3%

Question: How did the “hERG current change (%, negative = inhibition) at 10uM” value turn out when Cc1ccc(S(=O)(=O)CCC(=O)OCC(=O)N2CC(=O)Nc3ccccc32)cc1 was run?
Answer: -22.1%

Question: How did the “hERG current change (%, negative = inhibition) at 10uM” value turn out when COC(=O)c1ccc(C(=O)N(CCN(C)C)c2nc3c(Cl)cccc3s2)cc1.Cl was run?
Answer: -54.9%

Question: C/C(=C\c1ccc(C)o1)C(=O)c1c(C)cc(C)[nH]c1=O was tested. Which “hERG current change (%, negative = inhibition) at 10uM” value did it give?
Answer: 11.5%

Question: With COC(=O)CCC(=O)N1CCCC(C(=O)c2ccc(Cl)cc2C)C1 (stereo not shown) as the compound, how does the “hERG current change (%, negative = inhibition) at 10uM” value read?
Answer: -5.75%

Question: COC(=O)[C@@H](NC(=O)NC1CCCc2ccccc21)C(C)C (stereo partly shown) was tested. Which “hERG current change (%, negative = inhibition) at 10uM” value did it give?
Answer: 9.47%

Question: With CS(=O)(=O)Nc1ccc(C(=O)N2CCCCC2)cc1 as the compound, how does the “hERG current change (%, negative = inhibition) at 10uM” value read?
Answer: -3.35%

Question: CCn1nc(C(=O)NNC(=O)COc2ccc(OC)cc2)c2ccccc2c1=O was tested. Which “hERG current change (%, negative = inhibition) at 10uM” value did it give?
Answer: -23.4%

Question: With Cc1ccc(NC(=O)N2CCCc3ccccc32)cc1 as the compound, how does the “hERG current change (%, negative = inhibition) at 10uM” value read?
Answer: -6.25%

Question: Cc1cc(C)cc(-n2ncc3c2CCCC3NC(=O)C2(C(N)=O)CC2)c1 (stereo not shown) was tested. Which “hERG current change (%, negative = inhibition) at 10uM” value did it give?
Answer: 13.7%

Question: For CCOC(=O)c1[nH]c2c(c1C)C(=O)CC(c1ccc(OC)c(OC)c1)C2 (stereo not shown), which “hERG current change (%, negative = inhibition) at 10uM” value is on record?
Answer: -9.84%

Question: How did the “hERG current change (%, negative = inhibition) at 10uM” value turn out when COCCNC(=S)Nc1cc(OC)c(NC(=O)c2ccco2)cc1OC was run?
Answer: -3.62%

Question: For COc1ccc(C[C@H]2CN3C(=NC[C@H]3Cc3ccccc3)N2CCNC(=O)c2ccc(C)c(Br)c2)cc1, which “hERG current change (%, negative = inhibition) at 10uM” value is on record?
Answer: -69%

Question: How did the “hERG current change (%, negative = inhibition) at 10uM” value turn out when CCc1ccc(NC(=O)NCCCN2CCCC2=O)cc1 was run?
Answer: 0.255%

Question: CC(C)(c1ccccc1)c1ccc(OCCN)cc1.Cl was tested. Which “hERG current change (%, negative = inhibition) at 10uM” value did it give?
Answer: -20.2%

Question: Which “hERG current change (%, negative = inhibition) at 10uM” value does the source give for Cc1cc(N2CCN(c3ccc([N+](=O)[O-])c4cccnc34)CC2)c2ccccc2n1 here?
Answer: -64.3%

Question: CCN(Cc1ccccc1)S(=O)(=O)c1cc(C(=O)O)ccc1OC was tested. Which “hERG current change (%, negative = inhibition) at 10uM” value did it give?
Answer: 14.1%

Question: For CN(C)CC/C=C1\c2cc(F)ccc2CSc2ccccc21.O=C(O)/C=C\C(=O)O, which “hERG current change (%, negative = inhibition) at 10uM” value is on record?
Answer: -35.4%

Question: Which “hERG current change (%, negative = inhibition) at 10uM” value does the source give for Cc1cccc(Sc2nc(-c3ccccc3)ncc2C(=O)O)c1 here?
Answer: 11.7%

Question: For COc1ccc(-n2nnnc2SCC(=O)N2CCCc3ccccc32)cc1OC, which “hERG current change (%, negative = inhibition) at 10uM” value is on record?
Answer: -13.4%

Question: O=C1NC(c2ccc(-c3ccccc3[N+](=O)[O-])o2)C(C(=O)c2ccc(Cl)cc2)C(O)(C(F)(F)F)N1 (stereo not shown) was tested. Which “hERG current change (%, negative = inhibition) at 10uM” value did it give?
Answer: 2.13%

Question: For CC1=CC(C)C2COC(c3ccc[n+](C)c3)C1C2C.[I-] (stereo not shown), which “hERG current change (%, negative = inhibition) at 10uM” value is on record?
Answer: 14.3%

Question: CN(Cc1cccc(Cl)c1Cl)CC(O)COc1ccccc1.O=C(O)C(=O)O (stereo not shown) was tested. Which “hERG current change (%, negative = inhibition) at 10uM” value did it give?
Answer: -12%

Question: Which “hERG current change (%, negative = inhibition) at 10uM” value does the source give for COc1ccc(CCNCC(O)COc2cccc(Br)c2)cc1 (stereo not shown) here?
Answer: -50%
